# Measured values reported in the supplement of paper PMC10849652.
# About 7,900 targets were measured; listed, in parts, are those with a hit and a random draw of the rest. About 0.6% of all pairs of compound and target were hits. Unmarked numbers belong to inactive results.
# What was measured:
# Assay in all cases: log2 fold change, soluble protein after heating vs DMSO (PISA); higher = thermal stabilisation; K562 cells, 10 uM, 30 min; active = over 0.2 and 3.5 SD of the protein, either way, in both replicates (recomputed)
# [1] = compound: CS(=O)(=O)c1ccc(-c2cnc(N)c(C(=O)Nc3ccccc3)n2)cc1
# Method in brief: (§1)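 Quantification of soluble protein used TMTpro 16plex LC-MS/MS, with channel sums equalised. Samples were the supernatant after 21,000xg for 90 min of pooled aliquots from K562 cells (2×10^6 cells/mL) treated with 10 μM compound for 30 min, heated for 3 min over 48°C-58°C, and extracted in PBS with 0.5% NP-40 at 4°C. Values, from duplicates, describe thermal stability against control samples on a log2 fold-change scale.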
# [2] = compound: C[C@@H](Oc1cc(-c2cnn(C3CCNCC3)c2)cnc1N)c1c(Cl)ccc(F)c1Cl [crizotinib]
# Method in brief: as §1
# [3] = compound: C[C@@H]1COCCN1C2=NC(=NC(=C2)C3(CC3)S(=O)(=O)C)C4=C5C=CNC5=CC=C4
# Method in brief: as §1
# [4] = compound: C[C@H](C1=CC=C(C=C1)C(=O)NC2=C3C=CNC3=NC=C2)N
# Method in brief: as §1
# [5] = compound: C[C@H](Nc1ncnc2nc[nH]c12)c1cc2cccc(Cl)c2c(=O)n1-c1ccccc1 [duvelisib]
# Method in brief: as §1
# [6] = compound: Cc1cc(Nc2cc(CN3CCOCC3)c3nc(C)c(Cc4ccc(Cl)cc4F)n3n2)n[nH]1 [gandotinib]
# Method in brief: as §1
# [7] = compound: Cc1cc(Nc2cc(N3CCN(C)CC3)nc(Sc3ccc(NC(=O)C4CC4)cc3)n2)n[nH]1 [tozasertib]
# Method in brief: as §1
# [8] = compound: Cc1cc(SCc2sc(-c3ccc(C(F)(F)F)cc3)nc2C)ccc1OCC(=O)O
# Method in brief: as §1
# [9] = compound: Cc1ccc(-n2nc(C(C)(C)C)cc2NC(=O)Nc2ccc(OCCN3CCOCC3)c3ccccc23)cc1 [doramapimod]
# Method in brief: as §1
# [10] = compound: Cc1ccc(C(=O)N(CCCN)[C@@H](c2nc3cc(Cl)ccc3c(=O)n2Cc2ccccc2)C(C)C)cc1 [ispinesib]
# Method in brief: as §1
# [11] = compound: Cc1ccc(NC(=O)c2ccc(CN3CC[C@H](N(C)C)C3)c(C(F)(F)F)c2)cc1Nc1nccc(-c2cncnc2)n1 [bafetinib]
# Method in brief: as §1
# [12] = compound: Cc1cccc(CC(=O)N2CCc3c2ccc(-c2cn(C)c4ncnc(N)c24)c3F)n1
# Method in brief: as §1
# [13] = compound: Cc1cn(-c2cc(NC(=O)c3ccc(C)c(Nc4nccc(-c5cccnc5)n4)c3)cc(C(F)(F)F)c2)cn1 [nilotinib]
# Method in brief: as §1
# [14] = compound: Cc1nc(Nc2n[nH]c3c2CN(C(=O)N[C@H](CN(C)C)c2ccccc2)C3(C)C)c2sccc2n1
# Method in brief: as §1
# [15] = compound: Cc1nc(Nc2ncc(C(=O)Nc3c(C)cccc3Cl)s2)cc(N2CCN(CCO)CC2)n1 [dasatinib]
# Method in brief: as §1
# [16] = compound: Cc1ncc(-c2ccnc(Nc3ccc(S(C)(=O)=O)cc3)n2)n1C(C)C
# Method in brief: as §1
# [17] = compound: Cn1cc(-c2ccc3c(c2)CCN3C(=O)Cc2cccc(C(F)(F)F)c2)c2c(N)ncnc21
# Method in brief: as §1
# [18] = compound: Cn1cc(-c2ccc3nnc(C(F)(F)c4ccc5ncccc5c4)n3n2)cn1
# Method in brief: as §1
# [19] = compound: Cn1cncc1[C@@](N)(c1ccc(Cl)cc1)c1ccc2c(c1)c(-c1cccc(Cl)c1)cc(=O)n2C [tipifarnib]
# Method in brief: as §1
# [20] = compound: FC(F)(F)c1ccc(/C=C/c2nc(COc3ccc(CCCCn4ccnn4)cc3)co2)cc1 [mubritinib]
# Method in brief: as §1
# Chain of UniProt Q14149 (Q14149 whole entry, looked up): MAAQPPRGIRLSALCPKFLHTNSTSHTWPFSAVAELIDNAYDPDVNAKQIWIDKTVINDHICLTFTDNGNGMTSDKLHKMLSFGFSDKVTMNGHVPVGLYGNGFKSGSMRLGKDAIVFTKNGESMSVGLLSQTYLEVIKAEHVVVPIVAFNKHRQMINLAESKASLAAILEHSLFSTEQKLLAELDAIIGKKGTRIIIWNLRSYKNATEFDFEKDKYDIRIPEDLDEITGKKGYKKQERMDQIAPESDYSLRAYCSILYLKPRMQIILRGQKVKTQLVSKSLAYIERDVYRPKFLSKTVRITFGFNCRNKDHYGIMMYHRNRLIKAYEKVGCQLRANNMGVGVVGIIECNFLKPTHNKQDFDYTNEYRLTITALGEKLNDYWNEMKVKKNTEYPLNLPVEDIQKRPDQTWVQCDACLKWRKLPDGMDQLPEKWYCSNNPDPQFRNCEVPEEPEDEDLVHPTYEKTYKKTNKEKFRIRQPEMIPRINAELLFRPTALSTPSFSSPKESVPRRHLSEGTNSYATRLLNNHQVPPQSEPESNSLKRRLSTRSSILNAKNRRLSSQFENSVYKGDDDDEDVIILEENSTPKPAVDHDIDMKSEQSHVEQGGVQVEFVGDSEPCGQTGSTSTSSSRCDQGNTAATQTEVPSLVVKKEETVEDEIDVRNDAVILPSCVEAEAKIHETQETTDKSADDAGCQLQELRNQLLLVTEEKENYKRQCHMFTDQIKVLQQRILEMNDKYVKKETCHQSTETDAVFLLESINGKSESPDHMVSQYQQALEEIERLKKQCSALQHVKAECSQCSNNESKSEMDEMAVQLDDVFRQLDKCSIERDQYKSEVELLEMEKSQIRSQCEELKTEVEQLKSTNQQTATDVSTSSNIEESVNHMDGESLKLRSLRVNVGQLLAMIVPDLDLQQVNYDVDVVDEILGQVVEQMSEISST
# Chain of UniProt O60890 (O60890 whole entry, looked up): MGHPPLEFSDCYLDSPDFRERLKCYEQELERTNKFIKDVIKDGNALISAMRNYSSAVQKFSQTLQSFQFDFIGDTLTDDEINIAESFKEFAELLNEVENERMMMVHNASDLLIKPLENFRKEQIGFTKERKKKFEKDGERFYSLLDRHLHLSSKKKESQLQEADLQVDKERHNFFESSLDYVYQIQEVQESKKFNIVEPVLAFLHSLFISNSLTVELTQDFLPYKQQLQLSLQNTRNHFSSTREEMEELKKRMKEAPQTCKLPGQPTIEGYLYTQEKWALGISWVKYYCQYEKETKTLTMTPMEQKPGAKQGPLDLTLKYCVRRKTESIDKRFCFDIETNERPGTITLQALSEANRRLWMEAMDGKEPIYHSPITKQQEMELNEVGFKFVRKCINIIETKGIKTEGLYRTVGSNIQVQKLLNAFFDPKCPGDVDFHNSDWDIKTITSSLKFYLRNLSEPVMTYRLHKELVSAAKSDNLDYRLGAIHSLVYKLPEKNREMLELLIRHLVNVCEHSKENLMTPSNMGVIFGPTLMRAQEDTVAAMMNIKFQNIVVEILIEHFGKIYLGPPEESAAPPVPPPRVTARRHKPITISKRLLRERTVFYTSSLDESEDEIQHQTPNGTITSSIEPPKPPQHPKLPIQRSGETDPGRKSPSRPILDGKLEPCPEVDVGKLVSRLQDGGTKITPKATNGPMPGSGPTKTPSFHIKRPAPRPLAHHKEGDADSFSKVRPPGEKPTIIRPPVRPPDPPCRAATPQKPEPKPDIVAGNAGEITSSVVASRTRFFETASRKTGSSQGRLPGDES
# Chain of UniProt Q9HCE1 (Q9HCE1 whole entry, looked up): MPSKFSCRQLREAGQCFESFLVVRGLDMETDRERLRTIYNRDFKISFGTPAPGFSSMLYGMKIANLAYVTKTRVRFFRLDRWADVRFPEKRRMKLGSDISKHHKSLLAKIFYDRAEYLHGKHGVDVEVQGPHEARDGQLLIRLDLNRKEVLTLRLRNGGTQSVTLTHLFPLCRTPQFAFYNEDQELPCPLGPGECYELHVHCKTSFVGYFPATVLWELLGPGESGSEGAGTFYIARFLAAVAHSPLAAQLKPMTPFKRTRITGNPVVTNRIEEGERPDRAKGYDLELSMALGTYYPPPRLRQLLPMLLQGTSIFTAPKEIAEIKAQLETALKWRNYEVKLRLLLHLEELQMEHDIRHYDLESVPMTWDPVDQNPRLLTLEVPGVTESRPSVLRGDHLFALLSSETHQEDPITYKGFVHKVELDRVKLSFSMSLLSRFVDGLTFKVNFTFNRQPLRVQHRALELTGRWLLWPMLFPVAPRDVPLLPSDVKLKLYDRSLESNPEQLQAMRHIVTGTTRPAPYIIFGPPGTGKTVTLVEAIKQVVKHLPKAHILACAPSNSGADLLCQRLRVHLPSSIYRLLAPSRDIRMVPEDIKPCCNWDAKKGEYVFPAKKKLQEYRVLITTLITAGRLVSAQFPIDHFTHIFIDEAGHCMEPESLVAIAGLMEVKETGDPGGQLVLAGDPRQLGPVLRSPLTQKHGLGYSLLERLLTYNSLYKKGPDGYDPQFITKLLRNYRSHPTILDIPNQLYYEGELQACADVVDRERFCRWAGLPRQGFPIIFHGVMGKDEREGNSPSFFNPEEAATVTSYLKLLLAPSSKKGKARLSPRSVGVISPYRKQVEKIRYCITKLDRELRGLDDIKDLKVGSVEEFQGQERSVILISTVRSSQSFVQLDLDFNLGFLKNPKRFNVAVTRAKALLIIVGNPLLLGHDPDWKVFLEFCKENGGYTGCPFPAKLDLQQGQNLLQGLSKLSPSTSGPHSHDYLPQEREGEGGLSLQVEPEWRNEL
# Chain of UniProt P51956 (P51956 whole entry, looked up): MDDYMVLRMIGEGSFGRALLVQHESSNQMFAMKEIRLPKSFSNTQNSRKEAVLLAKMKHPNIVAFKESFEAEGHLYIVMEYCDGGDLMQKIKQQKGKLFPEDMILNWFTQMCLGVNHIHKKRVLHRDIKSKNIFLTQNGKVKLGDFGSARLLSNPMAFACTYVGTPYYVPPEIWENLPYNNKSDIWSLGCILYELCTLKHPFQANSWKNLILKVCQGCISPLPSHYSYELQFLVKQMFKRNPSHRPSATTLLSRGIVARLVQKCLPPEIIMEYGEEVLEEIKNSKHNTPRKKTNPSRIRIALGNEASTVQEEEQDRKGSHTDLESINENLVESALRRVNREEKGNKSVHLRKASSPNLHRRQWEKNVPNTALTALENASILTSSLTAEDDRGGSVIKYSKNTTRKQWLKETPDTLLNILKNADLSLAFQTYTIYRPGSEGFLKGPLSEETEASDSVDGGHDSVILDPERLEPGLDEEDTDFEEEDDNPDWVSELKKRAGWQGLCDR
# Chain of UniProt Q68DK7 (Q68DK7 whole entry, looked up): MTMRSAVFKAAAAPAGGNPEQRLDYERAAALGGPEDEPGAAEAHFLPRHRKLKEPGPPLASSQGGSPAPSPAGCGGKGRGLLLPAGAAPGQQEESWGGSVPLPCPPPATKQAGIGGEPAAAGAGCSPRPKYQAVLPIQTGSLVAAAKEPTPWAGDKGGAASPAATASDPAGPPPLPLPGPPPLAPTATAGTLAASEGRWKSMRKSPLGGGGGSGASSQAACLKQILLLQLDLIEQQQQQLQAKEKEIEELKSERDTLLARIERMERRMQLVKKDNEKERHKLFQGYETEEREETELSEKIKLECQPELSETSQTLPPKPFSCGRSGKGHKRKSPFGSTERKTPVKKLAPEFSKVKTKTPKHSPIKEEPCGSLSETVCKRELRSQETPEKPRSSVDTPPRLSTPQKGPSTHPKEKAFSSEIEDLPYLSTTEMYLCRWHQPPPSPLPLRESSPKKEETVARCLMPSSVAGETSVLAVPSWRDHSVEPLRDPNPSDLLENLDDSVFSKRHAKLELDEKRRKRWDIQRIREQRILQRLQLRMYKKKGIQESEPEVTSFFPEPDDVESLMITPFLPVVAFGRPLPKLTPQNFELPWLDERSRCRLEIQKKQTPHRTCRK
# Chain of UniProt Q9BS92 (Q9BS92 whole entry, looked up): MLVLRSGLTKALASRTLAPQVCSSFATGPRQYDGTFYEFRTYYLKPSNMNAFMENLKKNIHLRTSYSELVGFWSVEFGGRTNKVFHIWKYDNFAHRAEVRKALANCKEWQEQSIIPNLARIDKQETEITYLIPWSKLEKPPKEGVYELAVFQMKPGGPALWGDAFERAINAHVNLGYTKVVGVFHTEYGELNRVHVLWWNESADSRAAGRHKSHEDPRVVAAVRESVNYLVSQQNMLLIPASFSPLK
# Chain of UniProt Q99747 (Q99747 whole entry, looked up): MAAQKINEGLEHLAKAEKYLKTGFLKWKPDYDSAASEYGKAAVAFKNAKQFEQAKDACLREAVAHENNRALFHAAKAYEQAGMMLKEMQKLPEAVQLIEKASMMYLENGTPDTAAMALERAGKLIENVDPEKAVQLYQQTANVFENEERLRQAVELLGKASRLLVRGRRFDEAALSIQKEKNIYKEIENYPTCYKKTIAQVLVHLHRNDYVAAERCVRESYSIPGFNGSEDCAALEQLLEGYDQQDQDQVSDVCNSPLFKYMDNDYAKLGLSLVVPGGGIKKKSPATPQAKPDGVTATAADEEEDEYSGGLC
# Chain of UniProt O75607 (O75607 whole entry, looked up): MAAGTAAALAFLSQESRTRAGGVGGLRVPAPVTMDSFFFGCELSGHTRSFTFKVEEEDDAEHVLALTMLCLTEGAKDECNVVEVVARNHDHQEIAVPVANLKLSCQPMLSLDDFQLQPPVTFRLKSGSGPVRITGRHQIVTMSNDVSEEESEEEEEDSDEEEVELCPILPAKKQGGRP
# Chain of UniProt P84157 (P84157 whole entry, looked up): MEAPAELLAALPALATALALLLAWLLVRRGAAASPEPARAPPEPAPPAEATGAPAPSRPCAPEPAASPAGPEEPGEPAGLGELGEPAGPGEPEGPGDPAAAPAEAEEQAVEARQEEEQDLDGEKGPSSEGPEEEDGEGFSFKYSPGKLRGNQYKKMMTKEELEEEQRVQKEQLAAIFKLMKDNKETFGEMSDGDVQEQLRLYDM
# Chain of UniProt O75438 (O75438 whole entry, looked up): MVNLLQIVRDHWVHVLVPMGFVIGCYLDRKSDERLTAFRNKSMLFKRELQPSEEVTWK
Target,log2 fold change [1],log2 fold change [2],log2 fold change [3],log2 fold change [4],log2 fold change [5],log2 fold change [6],log2 fold change [7],log2 fold change [8],log2 fold change [9],log2 fold change [10],log2 fold change [11],log2 fold change [12],log2 fold change [13],log2 fold change [14],log2 fold change [15],log2 fold change [16],log2 fold change [17],log2 fold change [18],log2 fold change [19],log2 fold change [20]
NAPG (UniProt Q99747),0.045,-0.029,0.045,-0.098,0.054,-0.046,0.126,0.143,-0.05,0.025,0,0.128,-0.057,-0.157,-0.133,-0.011,0.034,0.033,-0.094,0.062
MOV10 (UniProt Q9HCE1),-0.086,0.032,-0.258,0.254,-0.059,0.239,0.01,-0.023,0.103,-0.093,0.068,0,0.035,0.041,0.111,0.068,-0.055,-0.101,0.091,-0.014
NOP2 isoform 4 (UniProt P46087),0,-0.127,-0.25,0.673,-0.166,0.231,0.084,-0.022,0.219,0.163,0.274,-0.065,0.111,0.066,0.344,0.096,-0.568,-0.319,0.214,-0.304
MORC3 (UniProt Q14149),0.058,0.052,0.197,-0.106,0.106,-0.017,0.185,0.122,-0.067,0.041,-0.014,0.009,-0.173,0.09,-0.154,0.105,0.011,-0.026,0.006,-0.212
MRPS21 (UniProt P82921),0.146,-0.128,0.07,0.209,0.155,–,0.004,0.16,0.037,-0.239,0.382,–,-0.347,0.137,-0.284,-0.002,0.036,0.017,-0.028,0.277
OSBPL3 (UniProt Q9H4L5),0.245,-0.017,-0.416,0.572,-0.098,–,0.198,0.063,0.189,-0.36,–,–,0.316,0.114,0.447,-0.213,-0.081,-0.173,-0.17,–
NIPSNAP3B (UniProt Q9BS92),0.03,0.053,–,0.015,-0.18,0.082,-0.045,0.039,-0.102,–,-0.085,-0.054,-0.029,0.01,-0.044,0.013,0.109,–,-0.018,0.083
OPHN1 (UniProt O60890),0.011,-0.06,0.107,0.14,0.103,-0.636 (active),-0.035,-0.21,0.26,0.018,-0.035,-0.134,-0.088,0.051,-0.04,0.093,0.028,0.099,–,0.035
NEK3 (UniProt P51956),-0.086,0.08,0.19,-0.19,-0.032,0.103,0.083,0.05,-0.014,-0.006,–,-0.246,-0.026,-0.173,-0.055,-0.037,0.101,-0.002,-0.088,-0.076
MPHOSPH8 isoform 2 (UniProt Q99549),-0.068,-0.036,-0.05,0.045,-0.006,–,0.04,-0.018,0.059,0.18,–,–,–,–,-0.025,–,-0.019,-0.116,0.01,0.031
"NA, A0A2R8Y3M9",-0.084,0.013,–,-0.011,-0.299,-0.099,–,-0.107,-0.008,-0.125,-0.605,0.19,0.035,-0.091,-0.013,0.31,0.503,-0.117,0.08,–
MXRA7 (UniProt P84157),0.043,-0.012,0.051,-0.138,-0.069,-0.122,0.005,0.047,0.035,0.103,-0.074,-0.075,-0.02,-0.057,0.042,0.057,0.03,-0.042,0.018,0.002
NDUFB1 (UniProt O75438),0.06,0.019,0.105,0.044,–,-0.27,0.001,–,-0.044,–,-0.116,0.028,0.095,0.009,–,-0.028,0.004,–,0.038,0.022
MT-ND1 (UniProt P03886),-0.011,-0.179,0.287,-0.039,0.241,–,0.105,-0.081,0.056,0.178,-0.199,–,0.102,-0.079,-0.149,-0.061,0.066,-0.036,0.633 (active),0.114
PAFAH2 (UniProt Q99487),0.005,0.029,–,0.08,0.215,–,-0.011,-0.057,0.053,-0.044,-0.083,–,–,–,-0.146,–,0.079,0.029,0.611 (active),–
NPM3 (UniProt O75607),-0.125,0.001,–,-0.043,0.022,0.109,-0.034,-0.011,0.024,0.022,0.017,-0.027,-0.045,0.062,0.101,-0.121,0.043,-0.028,0.071,-0.035
MSL1 (UniProt Q68DK7),0.092,0,0.049,–,0.195,0.31,–,-0.162,-0.054,-0.078,-0.056,0.172,0.004,0.068,0.014,-0.042,–,-0.019,-0.065,0.148
NDUFB10 (UniProt O96000),0.024,-0.025,0.012,0.027,0.023,-0.029,-0.002,0.024,0.003,-0.073,-0.105,-0.11,-0.02,0.026,-0.011,-0.021,0.015,0.081,0.044,0.019
